Read-out in test [1]: Macrophage colony-stimulating factor (MCSF), CSF1 (gene 1435)
The experiment in a line: BSK_LPS_MCSF: BioMAP Diversity Plus: LPS Assay for Macrophage colony-stimulating factor (MCSF) Biomarker Activity (AID 2283083). The following applies: primary human HUVEC with PBMC; actives raise or lower the signal. In a few lines:
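Bidirectional fitting against DMSO was applied to M-CSF levels read by ELISA at 24 h post-dose. The system pairs human umbilical vein endothelium with peripheral blood mononuclear cells; parallel SRB staining tracked cytotoxicity.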

Read-out in test [2]: Tissue Factor, F3 (gene 2152)
As to the kind of experiment: BSK_LPS_TissueFactor: BioMAP Diversity Plus: LPS Assay for Tissue Factor Biomarker Activity (AID 2283084). The following applies: primary human HUVEC with PBMC; actives raise or lower the signal. In a few lines:
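Compound was added to an endothelial cell/PBMC co-culture, and after 24 h tissue factor (CD142) was read by ELISA. Gain or loss of signal was fitted against a DMSO baseline, and parallel SRB staining (560 nm) tracked overt cytotoxicity.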

Read-out in test [3]: Tumor necrosis factor (Homo sapiens) (UniProt P01375)
As to the kind of experiment: BSK_LPS_TNFa: BioMAP Diversity Plus: LPS Assay for Tumour Necrosis Factor alpha (TNFa) Biomarker Activity (AID 2283085). Conditions: primary human HUVEC with PBMC; actives raise or lower the signal. Summed up:
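Human umbilical vein endothelial cells co-cultured with PBMC and stimulated with LPS. TNFa was measured by ELISA 24 h after chemical dosing, fitted bidirectionally relative to DMSO.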

Read-out in test [4]: Vascular cell adhesion molecule 1 (VCAM1), VCAM1 (gene 7412)
As to the kind of experiment: BSK_LPS_VCAM1: BioMAP Diversity Plus: LPS Assay for Vascular cell adhesion molecule 1 (VCAM1) Biomarker Activity (AID 2283086). The following applies: primary human HUVEC with PBMC; actives raise or lower the signal. In a few lines:
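Human umbilical vein endothelial cells co-cultured with PBMC and stimulated with LPS; VCAM-1 measured by ELISA 24 h after dosing. Bidirectional curve fitting against DMSO baseline; cytotoxicity tracked in parallel by SRB total-protein staining.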

Read-out in another test: CD40, CD40 (gene 958)
As to the kind of experiment: BSK_SAg_CD40: BioMAP Diversity Plus: SAg Assay for CD40 Biomarker Activity (AID 2283088). Conditions: primary human HUVEC with PBMC; actives raise or lower the signal. Summed up: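 CD40 is measured by fluorescence ELISA in an endothelial/PBMC primary human co-culture at 24 h post-dose. Fitting is bidirectional, DMSO baseline. Parallel SRB staining (560 nm) flags cytotoxicity.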

Read-out in the next test: CD69, CD69 (gene 969)
The experiment in a line: BSK_SAg_CD69: BioMAP Diversity Plus: SAg Assay for CD69 Biomarker Activity (AID 2283089).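 On AC50: cell surface CD69 protein quantified by ELISA with fluorescence detection.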 The following applies: primary human HUVEC with PBMC; actives raise or lower the signal. In a few lines: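 Values derive from bidirectional fitting relative to DMSO vehicle. Cells: umbilical vein endothelium plus peripheral blood mononuclear cells, treated 24 h before fluorescent ELISA for CD69.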

Read-out in test [5]: Monocyte Chemoattractant Protein-1 (MCP1), CCL2 (gene 6347)
As to the kind of experiment: BSK_SAg_MCP1: BioMAP Diversity Plus: SAg Assay for Monocyte Chemoattractant Protein-1 (MCP1) Biomarker Activity (AID 2283090). The following applies: primary human HUVEC with PBMC; actives raise or lower the signal. In a few lines:
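MCP-1 levels in the endothelial–PBMC SAg co-culture were quantified by ELISA at 24 h post-dosing; both increases and decreases versus DMSO scored. Cytotoxicity monitored by SRB total protein in parallel cultures.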

Read-out in test [6]: E-selectin (Homo sapiens) (UniProt P16581)
As to the kind of experiment: BSK_SAg_Eselectin: BioMAP Diversity Plus: SAg Assay for Eselectin Biomarker Activity (AID 2283091). The following applies: primary human HUVEC with PBMC; actives raise or lower the signal. Summed up: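 Cell-surface E-selectin is read by ELISA at 24 h in the SAg co-culture of HUVEC and PBMC. Curves are fitted in both directions relative to DMSO. Parallel SRB total-protein staining tracks overt toxicity.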

Read-out in test [7]: Monokine induced gamma interferon (MIG), CXCL9 (gene 4283)
The experiment in a line: BSK_SAg_MIG: BioMAP Diversity Plus: SAg Assay for Monokine induced gamma interferon (MIG) Biomarker Activity (AID 2283092). Conditions: primary human HUVEC with PBMC; actives raise or lower the signal. Summed up: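 Values reflect bidirectional fitting of ELISA-measured MIG against DMSO vehicle, taken 24 h after dosing of a co-culture of human umbilical vein endothelial cells and peripheral blood mononuclear cells.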

A short description of test [8]: BSK_SAg_PBMCCytotoxicity: PBMC Cytotoxicity Assessment in the BioMAP Diversity Plus: SAg Assay (AID 2283093).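 Further: PBMC viability measured as Alamar Blue reduction fluorescence at 546/580 nm; fitted both ways against DMSO so a hit may be loss or gain of signal.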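 On AC50: PBMC superantigen activated with SEB plus TSST-1 one hour after compound addition.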 The following applies: primary human HUVEC with PBMC. Summed up: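 Human umbilical vein endothelial cells co-cultured with PBMC; PBMC (75,000/well) pre-treated with compound 1 h, then activated with SEB and TSST-1 (20 ng/mL final each) for 90 h. Alamar Blue added 6 h, fluorescence 546/580 nm; bidirectional fit versus DMSO.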

Read-out in test [9]: Interleukin-8 (IL8), CXCL8 (gene 3576)
The experiment in a line: BSK_SAg_IL8: BioMAP Diversity Plus: SAg Assay for Interleukin-8 (IL8) Biomarker Activity (AID 2283094). The following applies: primary human HUVEC with PBMC; actives raise or lower the signal. Summed up: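 Human umbilical vein endothelial cells co-cultured with PBMC, stimulated with superantigen; IL-8 measured by ELISA 24 h after chemical dosing. Bidirectional fitting versus DMSO; SRB staining in parallel cultures tracks cytotoxicity.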

The nature of test [10]: BSK_SAg_Proliferation: Cell Proliferation Assessment in the BioMAP Diversity Plus: SAg Assay (AID 2283095). Conditions: primary human HUVEC with PBMC. In a few lines: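 Human umbilical vein endothelial cells co-cultured with PBMC; sulforhodamine B total-protein staining (0.1% SRB after 10% TCA fixation, absorbance 560 nm) at 96 h in sub-confluent culture. Fitted bidirectionally against DMSO.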

The nature of test [11]: BSK_SAg_SRB: Viability Assessment in the BioMAP Diversity Plus: SAg Assay (AID 2283096).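 Further: cells read one day after compound addition; hits may be either gain or loss of signal compared with DMSO.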 The following applies: primary human HUVEC with PBMC. In a few lines:
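Endothelial/PBMC primary human co-culture; compound 24 h; fix 10% TCA, stain 0.1% SRB, A560; protein content as cytotoxicity proxy; bidirectional curve fit, DMSO = baseline.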

For test [12], the target named is human CYP1A1, CYP1A1 (gene 1543) (UniProt P04798). As to the kind of experiment: NVS_ADME_hCYP1A1: NovaScreen (NVS) CYP450-related Enzyme Activity (ADME) Assay for human CYP1A1 (AID 2283100; active means hit-call score of the fitted dose curve at least 0.9, where 1 is the maximum). In a few lines: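 Chemicals were first tested in duplicate at 10 uM, and those passing a 30% inhibition threshold were rerun as concentration series topping at 20 uM. Fluorescence read-out of recombinant enzyme turnover after 1 h, relative to acetonitrile.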
human CYP1A1, CYP1A1 (gene 1543), sequence (P04798 whole entry, looked up): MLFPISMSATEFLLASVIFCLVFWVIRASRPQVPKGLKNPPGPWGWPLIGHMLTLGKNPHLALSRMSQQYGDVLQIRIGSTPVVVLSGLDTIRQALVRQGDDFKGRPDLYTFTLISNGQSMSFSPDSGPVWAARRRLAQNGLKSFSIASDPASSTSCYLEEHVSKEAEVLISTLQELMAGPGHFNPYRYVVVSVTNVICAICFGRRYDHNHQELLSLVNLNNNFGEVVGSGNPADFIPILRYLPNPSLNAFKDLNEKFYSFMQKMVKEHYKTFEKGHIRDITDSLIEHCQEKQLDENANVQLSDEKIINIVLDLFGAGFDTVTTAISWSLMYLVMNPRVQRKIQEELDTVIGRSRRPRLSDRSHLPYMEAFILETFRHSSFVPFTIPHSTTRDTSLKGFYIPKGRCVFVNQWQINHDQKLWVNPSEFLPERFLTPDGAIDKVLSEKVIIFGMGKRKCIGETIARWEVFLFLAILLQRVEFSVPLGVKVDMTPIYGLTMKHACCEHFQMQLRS

For test [13], the target named is human CYP2B6, CYP2B6 (gene 1555) (UniProt P20813). As to the kind of experiment: NVS_ADME_hCYP2B6: NovaScreen (NVS) CYP450-related Enzyme Activity (ADME) Assay for human CYP2B6 (AID 2283101; active means hit-call score of the fitted dose curve at least 0.9, where 1 is the maximum). In a few lines:
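Compounds were first screened in duplicate at 10 uM against recombinant enzyme, with the fluorescent product measured after 1 hour. Active compounds were retested over a concentration series. Loss of fluorescence versus acetonitrile control was scored as reduced enzyme activity.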

In test [14] the target is human CYP1A2, CYP1A2 (gene 1544) (UniProt P05177). As to the kind of experiment: NVS_ADME_hCYP1A2: NovaScreen (NVS) CYP450-related Enzyme Activity (ADME) Assay for human CYP1A2 (AID 2283102; active means hit-call score of the fitted dose curve at least 0.9, where 1 is the maximum;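 further: fluorescence from turnover of a fluorogenic substrate by recombinant insect-cell CYP1A2; potency for inhibition since loss of fluorescence marks reduced CYP1A2 activity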). In a few lines:
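Enzyme activity of insect-cell-expressed human CYP1A2 measured by fluorescence 0.5 h after compound addition, relative to acetonitrile. Compounds first tested in duplicate at 10 uM, actives followed up in concentration series.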

The target in test [15] is human CYP2D6, CYP2D6 (gene 1565) (UniProt P10635). The experiment in a line: NVS_ADME_hCYP2D6: NovaScreen (NVS) CYP450-related Enzyme Activity (ADME) Assay for human CYP2D6 (AID 2283107; active means hit-call score of the fitted dose curve at least 0.9, where 1 is the maximum). Summed up:
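Fluorescence readout of recombinant CYP2D6 (insect-cell derived) activity after 1 h incubation with test chemical. Acetonitrile served as baseline, loss-of-signal direction. Single-concentration duplicate screening at 10 uM preceded concentration-response retesting.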

Read-out in a further test: CD38, CD38 (gene 952)
As to the kind of experiment: BSK_SAg_CD38: BioMAP Diversity Plus: SAg Assay for CD38 Biomarker Activity (AID 2283087). The following applies: primary human HUVEC with PBMC; actives raise or lower the signal. In a few lines: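 Human HUVEC plus PBMC co-culture stimulated with superantigen; CD38 measured by ELISA 24 h after chemical dosing. Fluorescence read-out, bidirectional fit against DMSO; cytotoxicity tracked in parallel by SRB and Alamar Blue.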

For test [16], the target named is human CYP19A1, CYP19A1 (gene 1588) (UniProt P11511). The experiment in a line: NVS_ADME_hCYP19A1: NovaScreen (NVS) CYP450-related Enzyme Activity (ADME) Assay for human CYP19A1 (AID 2283098; active means hit-call score of the fitted dose curve at least 0.9, where 1 is the maximum;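 further: potency for inhibitors seen as loss of fluorescent enzyme signal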). In a few lines:
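Cell-free enzyme assay with recombinant protein and a specific fluorogenic substrate, read by fluorescence intensity 0.5 h after dosing. Primary screen ran in duplicate at 10 uM; actives were retested in concentration series. Loss of signal versus acetonitrile baseline.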

Each structure is given as a SMILES string. Results filed as inconclusive are left out. Active and inactive are the calls of the source. How the source made its calls, unless noted: active means hit-call score of the fitted dose curve at least 0.9, where 1 is the maximum; inactive means score below 0.9.

E-selectin (Homo sapiens), sequence (P16581 whole entry, looked up): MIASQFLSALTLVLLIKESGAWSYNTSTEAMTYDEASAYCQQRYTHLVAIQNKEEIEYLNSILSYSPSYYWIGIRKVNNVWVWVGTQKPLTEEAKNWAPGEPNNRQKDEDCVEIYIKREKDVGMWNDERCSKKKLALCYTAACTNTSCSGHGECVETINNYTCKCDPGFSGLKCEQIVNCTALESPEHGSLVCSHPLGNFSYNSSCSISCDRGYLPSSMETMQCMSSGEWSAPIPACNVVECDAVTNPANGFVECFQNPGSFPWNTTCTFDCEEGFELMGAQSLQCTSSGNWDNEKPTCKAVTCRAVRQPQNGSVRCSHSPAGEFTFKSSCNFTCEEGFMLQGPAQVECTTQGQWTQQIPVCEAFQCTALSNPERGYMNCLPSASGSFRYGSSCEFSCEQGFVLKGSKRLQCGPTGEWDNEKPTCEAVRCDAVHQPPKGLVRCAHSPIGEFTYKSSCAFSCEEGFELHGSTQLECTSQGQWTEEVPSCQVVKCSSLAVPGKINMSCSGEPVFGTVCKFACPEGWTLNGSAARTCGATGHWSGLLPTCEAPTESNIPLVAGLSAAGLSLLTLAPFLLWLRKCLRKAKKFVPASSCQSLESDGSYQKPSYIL
Tumor necrosis factor (Homo sapiens), sequence (P01375 whole entry, looked up): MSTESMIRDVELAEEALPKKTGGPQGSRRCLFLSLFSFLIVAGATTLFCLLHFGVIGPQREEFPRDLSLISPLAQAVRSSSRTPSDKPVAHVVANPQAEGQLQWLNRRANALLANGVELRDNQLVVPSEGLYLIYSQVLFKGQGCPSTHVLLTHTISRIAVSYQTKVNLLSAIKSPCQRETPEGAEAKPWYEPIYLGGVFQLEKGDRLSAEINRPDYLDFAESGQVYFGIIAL
human CYP2B6, CYP2B6 (gene 1555), sequence (P20813 whole entry, looked up): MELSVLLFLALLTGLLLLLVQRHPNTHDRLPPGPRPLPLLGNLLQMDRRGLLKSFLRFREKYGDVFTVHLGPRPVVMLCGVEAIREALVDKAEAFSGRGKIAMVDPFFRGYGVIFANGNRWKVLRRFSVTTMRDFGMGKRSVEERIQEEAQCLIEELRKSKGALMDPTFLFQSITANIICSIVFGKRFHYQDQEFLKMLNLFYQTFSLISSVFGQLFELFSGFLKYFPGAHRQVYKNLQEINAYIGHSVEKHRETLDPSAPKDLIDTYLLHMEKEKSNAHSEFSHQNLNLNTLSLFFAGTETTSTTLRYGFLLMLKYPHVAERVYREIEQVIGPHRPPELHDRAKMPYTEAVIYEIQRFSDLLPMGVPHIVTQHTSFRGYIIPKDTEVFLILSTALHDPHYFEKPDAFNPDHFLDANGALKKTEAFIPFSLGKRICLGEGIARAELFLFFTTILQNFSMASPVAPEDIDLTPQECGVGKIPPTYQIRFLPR
human CYP1A2, CYP1A2 (gene 1544), sequence (P05177 whole entry, looked up): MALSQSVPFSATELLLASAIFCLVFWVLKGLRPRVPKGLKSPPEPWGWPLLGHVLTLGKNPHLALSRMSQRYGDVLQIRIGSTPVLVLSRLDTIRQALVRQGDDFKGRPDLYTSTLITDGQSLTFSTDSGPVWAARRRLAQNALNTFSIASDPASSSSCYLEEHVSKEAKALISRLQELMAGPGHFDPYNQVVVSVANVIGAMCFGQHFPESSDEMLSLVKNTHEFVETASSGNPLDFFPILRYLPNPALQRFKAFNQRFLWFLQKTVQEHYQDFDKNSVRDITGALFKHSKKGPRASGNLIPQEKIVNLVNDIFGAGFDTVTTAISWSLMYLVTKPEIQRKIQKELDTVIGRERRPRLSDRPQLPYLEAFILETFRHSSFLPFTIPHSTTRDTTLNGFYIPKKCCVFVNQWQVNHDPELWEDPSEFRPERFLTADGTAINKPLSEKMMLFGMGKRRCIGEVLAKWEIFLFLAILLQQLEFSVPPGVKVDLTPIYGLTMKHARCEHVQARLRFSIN
human CYP2D6, CYP2D6 (gene 1565), sequence (P10635 whole entry, looked up): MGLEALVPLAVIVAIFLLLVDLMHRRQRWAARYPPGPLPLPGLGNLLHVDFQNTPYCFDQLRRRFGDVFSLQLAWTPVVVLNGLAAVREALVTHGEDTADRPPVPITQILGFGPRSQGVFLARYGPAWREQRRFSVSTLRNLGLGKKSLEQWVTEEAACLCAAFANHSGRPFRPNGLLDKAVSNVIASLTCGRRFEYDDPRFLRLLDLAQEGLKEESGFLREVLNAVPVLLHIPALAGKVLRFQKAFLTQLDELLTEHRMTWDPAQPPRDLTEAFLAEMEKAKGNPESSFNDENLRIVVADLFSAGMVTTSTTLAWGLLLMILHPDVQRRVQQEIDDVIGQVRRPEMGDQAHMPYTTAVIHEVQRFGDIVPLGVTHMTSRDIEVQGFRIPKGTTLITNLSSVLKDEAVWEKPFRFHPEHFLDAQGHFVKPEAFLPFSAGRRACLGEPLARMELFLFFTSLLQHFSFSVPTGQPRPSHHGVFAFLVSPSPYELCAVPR
human CYP19A1, CYP19A1 (gene 1588), sequence (P11511 whole entry, looked up): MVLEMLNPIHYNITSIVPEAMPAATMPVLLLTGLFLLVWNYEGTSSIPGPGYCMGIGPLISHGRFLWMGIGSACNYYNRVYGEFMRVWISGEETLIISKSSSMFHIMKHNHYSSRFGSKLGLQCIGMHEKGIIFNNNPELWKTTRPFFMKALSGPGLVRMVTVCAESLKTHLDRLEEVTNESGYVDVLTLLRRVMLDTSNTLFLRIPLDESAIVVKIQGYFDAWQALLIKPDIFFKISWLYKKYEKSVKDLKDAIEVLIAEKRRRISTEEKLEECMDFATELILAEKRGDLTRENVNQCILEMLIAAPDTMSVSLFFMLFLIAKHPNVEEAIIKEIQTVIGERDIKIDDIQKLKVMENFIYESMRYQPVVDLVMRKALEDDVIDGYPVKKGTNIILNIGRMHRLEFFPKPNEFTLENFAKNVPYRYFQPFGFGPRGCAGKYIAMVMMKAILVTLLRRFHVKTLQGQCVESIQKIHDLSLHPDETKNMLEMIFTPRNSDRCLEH

As to `Cc1[nH]cnc1C[C@H]1CCc2c(C)c3ccccc3n2C1=O`, the AC50 (in general, the midpoint of the concentration-response curve, whichever way the signal moves) in [1] is 29.2 µM (active); in test [3] it was 25.7 µM (active); in test [4] it was 32.9 µM (active); with CD40, CD40 (gene 958), 29.8 µM (active); with CD69, CD69 (gene 969), 27.4 µM (active); in test [5], 27.8 µM (active). Moreover, the AC50 in test [6] is 30.8 µM (active); in [7] it was 31.9 µM (active); in [8] it was 30.7 µM (active); in test [9], 24.7 µM (active); in test [10] it was 31 µM (active); in [11] it was 26.8 µM (active). Further, the AC50 is 3.83 µM (active) in [12], 4.01 µM (active) in test [13], 1.78 µM (active) in test [14] and 3.98 µM (active) in test [15]. Further, in [2], the outcome was inactive.
Take `O=C(O)c1cc(N=Nc2ccc(S(=O)(=O)Nc3ccccn3)cc2)ccc1O`: the outcome is “inactive” in [1]; “inactive” in [2]; “inactive” in test [3]; “inactive” in test [4]; “inactive” with CD40, CD40 (gene 958); “inactive” in the test with CD69, CD69 (gene 969). Besides, the outcome in test [5], in test [6], in [7], in test [8], in test [9] and in [10] was inactive. Further, the result in test [11] and in test [12] was inactive.
Take `O=c1n(CC2CO2)c(=O)n(CC2CO2)c(=O)n1CC1CO1` (centres undefined): the AC50 in test [1] was 20 µM (active); in test [4] it was 21.8 µM (active); in the test with CD40, CD40 (gene 958) it was 20 µM (active); with CD69, CD69 (gene 969), 20 µM (active); in test [5], 20 µM (active); in test [6], 10.7 µM (active). Besides, the AC50 was 20 µM (active) in [9], 10.6 µM (active) in test [10] and 17.5 µM (active) in [11]. Further, the result in test [2], in test [3] and in test [8] was inactive.
`CC(C)=CCC/C(C)=C\CO`: the outcome was “inactive” in [1]; “inactive” in [2]; “inactive” in test [3]; “inactive” in the test with CD38, CD38 (gene 952); “inactive” in the test with CD40, CD40 (gene 958); “inactive” with CD69, CD69 (gene 969). Besides, the outcome in test [5], in [6], in [8], in test [9], in test [10] and in test [11] was inactive.
Turning to `CCOC(=O)c1ccc(C2CCC(NC[C@H](O)COc3ccc(O)c(NS(C)(=O)=O)c3)CC2)cc1` (some centres undefined), the AC50 in test [1] was 18.7 µM (active); in test [4], 28.1 µM (active); with CD69, CD69 (gene 969) it was 29.8 µM (active); in [5] it was 11.6 µM (active); in [8], 20.6 µM (active); in [9] it was 28.8 µM (active). For the same molecule, the AC50 in test [10] is 14.4 µM (active); in test [11], 26.3 µM (active); in [16], 0.513 µM (active). For the same molecule, the outcome in test [2] was “inactive”; in test [3], “inactive”; with CD40, CD40 (gene 958), “inactive”; in test [6], “inactive”; in [13], “inactive”.

(Values after PubChem BioAssay (EPA / NIEHS).)
